51 compounds from PubChem BioAssay AID686979 (National Center for Advancing Translational Sciences (NCATS), 2013) can be followed below.

The structures appear in SMILES notation. In all, about 420,000 compounds went through this assay and about 50,000 (12%) were called active. Another 26% or so got no clear call; they are omitted. For the sample, actives were picked, then their nearest neighbours and some compounds at random. Values without a mark were called inactive. Calls follow the shape of the dose curve; as a rule, active = well fitted inhibition curve with a large enough effect; inconclusive = small, poorly fitted or top-dose-only effect; inactive = flat fitted curve, though single readings scatter.
% is scaled to controls: 0 for no effect and ±100 for the full control effect; potency is read from the fitted curve at half-maximal effect.

A short description of this assay: qHTS for Inhibitors of human tyrosyl-DNA phosphodiesterase 1 (TDP1): qHTS in cells in presence of CPT. Also: nearly all actives have a fitted effect of over 55% in size. The following applies: chicken DT40 Tdp1-/-;hTDP1 cells + 20 nM CPT, ATP luminescence, 48 h; series mostly up to 46.2 µM; activity change, negative = growth inhibition: at the top concentration. The procedure, abridged: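 Cell growth measured by CellTiter-Glo luminescence after a minimum 48 h, 37 C compound exposure with 20 nM CPT in Tdp1-knockout DT40 cells stably expressing hTDP1, seeded 400/well; qHTS titration format.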
As for `CC(=O)Nc1ccc(S(=O)(=O)NC2(C(F)(F)F)C(=O)NC(C)=C2C#N)cc1` (stereo unspecified), the “activity change, negative = growth inhibition” value is -13.2%. Same read-out and setting: for `CC1CCCCN1Cc1c(O)ccc2c(=O)c(-c3cccc(Cl)c3)c(C(F)(F)F)oc12` (stereo unspecified) the value was -14.3%; for `COC(=O)C1=C(O)/C(=C/c2ccc(OCC(=O)Nc3ccccc3)cc2)N=C1C`, -4.89%. On to `O=C1c2ccccc2-c2ccccc2NC1O` (stereo unspecified), for which the “activity change, negative = growth inhibition” value was 11.2%. Still for that read-out and setting: the same measure for `O=C(Nc1cc(F)ccc1F)c1ccc2c(=O)n3c(nc2c1)CCC3`: -14.7%.

As for `CCOC(=O)CNc1nc(Cl)nc(Nc2ccccc2)n1`, the “activity change, negative = growth inhibition” value is 2.34%.

Take `CCCCN(C=O)c1c(CC)nc2c(OCc3ccccc3C(=O)OC)cccn12`: the Potency is 13 µM (active). In the case of `COc1ccc(Cn2c(=O)c3oc4ccccc4c3n(CC(=O)Nc3ccc(F)cc3F)c2=O)cc1`, the “activity change, negative = growth inhibition” value is -12.6%. Take `CN1CN(C)c2ccc([N+](=O)[O-])c3cccc1c23`: the “activity change, negative = growth inhibition” value is 0.252%. Take `CC1CCCC(C)N1C(=O)COC(=O)c1ccccc1C(=O)c1ccccc1` (stereo unspecified): the “activity change, negative = growth inhibition” value is -17.9%. Regarding `Cc1ccc(-c2cc(C(=O)NC3CCN(Cc4ccccc4)CC3)c3ccccc3n2)cc1`, the Potency was 14.6 µM (active). In the case of `COc1ccc(CNC(=O)CN2C(=O)c3ccccc3S2(=O)=O)cc1`, the “activity change, negative = growth inhibition” value is -0.378%. Still for that read-out and setting: the same measure for `Cc1cc(C)c2nc(N3CCC(C(=O)NCCN4CCOCC4)CC3)sc2c1`: -15.1%; for `CC(=O)Nc1cccc(Nc2ccc(C#N)cc2)c1`: -39.3%; for `CCn1ccnc1CN(C)C(=O)c1ccc2nc(Cc3ccc(OC)cc3)oc2c1`: -18.1%. For `CC(=O)NC12CC3CC(C1)CC(C(=O)N1CCN(C(=O)c4ccco4)CC1)(C3)C2`, the “activity change, negative = growth inhibition” value is 2.65%. The same measure, in the same setting: for `COc1ccc(N2CCN(C(=O)CNC(=O)c3ccc(Br)o3)CC2)cc1` the value was 13.1%; for `CC1(C)CC(=O)C=C(N2CCCC2)C1`, 5.46%; for `CCOc1ccc(C2C3=C(CCCC3=O)N(CC(=O)O)C3=C2C(=O)CCC3)cc1`, 2.38%.

`Cc1c(C)n(Cc2ccc(Cl)cc2)c2ccc(C(=O)N3CCN(c4ccccc4F)CC3)cc12`: the Potency is 18.4 µM (active).

In the case of `Cc1cc(NC(=O)COc2ccc([N+](=O)[O-])cc2)no1`, the “activity change, negative = growth inhibition” value is 1%. For the compound `Cc1cc(NC(=O)CCC(=O)N(Cc2ccccc2)C(C(=O)NC2CCCC2)c2ccc(C)o2)no1` (stereo unspecified), the “activity change, negative = growth inhibition” value is -23.4%.

Consider `CCCSC(=S)NC1CCS(=O)(=O)C1` (stereo unspecified), for which the Potency is 16.4 µM (active). `CC(CCc1ccccc1)NC(=O)c1ccc(Br)o1` (stereo unspecified): the “activity change, negative = growth inhibition” value is -21.9%.

Regarding `O=C(NCc1ccc(F)cc1)C1CCN(C(=O)Nc2ccc(F)cc2)CC1`, the “activity change, negative = growth inhibition” value is 7.91%. Turning to `COc1cccc(-c2cnc(OC(C)(C)C)nc2OC(C)(C)C)c1`, the “activity change, negative = growth inhibition” value was 0.304%. Take `CCCCn1c(N)c(N(CC)C(=O)c2ccc(N(C)S(=O)(=O)c3ccc(C)cc3)cc2)c(=O)[nH]c1=O`: the “activity change, negative = growth inhibition” value was 3.11%. For `Cc1cc(C(=O)Nc2c(C)n(C)n(-c3ccccc3)c2=O)cs1`, the “activity change, negative = growth inhibition” value is -15%. Take `CCC(=O)c1ccc(OC(=O)/C=C/c2cc(OC)c(OC)c(OC)c2)cc1`: the “activity change, negative = growth inhibition” value was 2.38%. On the same count and under the same terms, the same measure for `Cc1cc(C)n2nc(C(=O)OCC(=O)N(CCC#N)c3ccc(F)cc3)nc2n1`: -8.36%; for `N/C(=N\OC(=O)Nc1ccc(Cl)c(Cl)c1)c1ncc(C(F)(F)F)cc1Cl`: -26.8%; for `COc1ccc(/C=N/NC(=O)c2ccc3c(c2)OCCO3)c(OC)c1`: 1.79%. In the case of `COc1cc([N+](=O)[O-])ccc1NC(=O)COC(=O)CCOc1ccc(C)cc1`, the Potency is 6.51 µM (active). Same read-out and setting: for `COc1cccc(-c2cc3nc4c(c(N5CCC6(CC5)OCCO6)n3n2)CCCC4)c1` the value was 23.1 µM (active). Consider `COc1ccc(C(=O)Nc2ccccc2C(=O)NCc2ccco2)cc1`, for which the “activity change, negative = growth inhibition” value was -23.2%. In the case of `CC(=O)NCCC(=O)Nc1cc(S(=O)(=O)N2CCCCC2)ccc1Oc1cccc(C)c1`, the “activity change, negative = growth inhibition” value was -10.8%. Consider `CS(=O)(=O)N1CCCCC1c1cc(C(=O)NCc2ccccc2)no1` (stereo unspecified), for which the “activity change, negative = growth inhibition” value is 15.2%. As for `CCN(C[C@H]1N[C@@](CC)(C(=O)OC)[C@H]2C(=O)N(Cc3ccccc3)C(=O)[C@@H]12)S(=O)(=O)c1ccccc1`, the “activity change, negative = growth inhibition” value is -24%. Turning to `CCN1CCc2nc3sc(C(=O)Nc4ccccc4OC(F)(F)F)c(N)c3cc2C1`, the Potency was 16.4 µM (active).

Turning to `O=C(NCCc1ccccc1)C(=O)NCC1OCCN1S(=O)(=O)c1cccs1` (stereo unspecified), the “activity change, negative = growth inhibition” value is 0.778%.

For the compound `CC(=O)N1CCCc2cc(S(=O)(=O)N3CCC(C(=O)NC4CCCCC4)CC3)ccc21`, the “activity change, negative = growth inhibition” value is 6.44%.

Take `COc1cccc(N2CC(NS(=O)(=O)c3ccc(Cl)cc3)CC2=O)c1` (stereo unspecified): the “activity change, negative = growth inhibition” value was -12.5%.

As for `Cn1c(=O)c2c(nc(CN3CCOCC3)n2Cc2ccccc2)n(C)c1=O`, the “activity change, negative = growth inhibition” value was -18.4%. On the same count and under the same terms, for `O=C(C1CC1)N1CCc2cc(Br)cc(S(=O)(=O)N3CCN(c4ccccc4F)CC3)c21` the value was -21%. With `Cc1ccc(OCCOCCOc2ccc(Br)cc2/C=N\NC(=O)c2ccncc2)cc1`, the Potency is 18.4 µM (active). Consider `CN1CCN(c2ccc([N+](=O)[O-])c(Sc3nc4ccccc4[nH]3)c2)CC1`, for which the “activity change, negative = growth inhibition” value is -29.7%. Turning to `COc1ccc(NC(=O)CN(C)C(=O)Cc2coc3cc(C)c(C)cc23)cc1`, the “activity change, negative = growth inhibition” value was -2.55%. On to `COc1cc(OC)cc(-c2nc3nc(C)c(CCC(=O)Nc4ccccc4)c(C)n3n2)c1`, for which the Potency was 14.6 µM (active). In the case of `O=C1CCCN1C(=O)COc1ccc([N+](=O)[O-])cc1`, the “activity change, negative = growth inhibition” value was 10.3%.

As to `CCOc1ccc(C(CC(=O)O)NC(=O)Cc2ccccc2)cc1OC` (stereo unspecified), the “activity change, negative = growth inhibition” value is 9.07%. On to `Cc1ccc(-n2c3nc(=O)[nH]c(=O)c-3cc3c(Cl)cccc32)cc1`, for which the Potency is 1.46 µM (active).
